Bioassay records: PubChem BioAssay, National Center for Advancing Translational Sciences (NCATS)
This is a sample that favours compounds with a hit; in the whole collection about 4.4% have one here.
TRHR ag: activates the human TRH receptor. AID 493084. activation, % at 2 µM. P34981. 0.18% of 360,000 active. TRHR cells, calcium flux fluo-8, FDSS agonist mode
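Read-out: compound-evoked intracellular calcium rise in TRHR cells, fluo-8 dye, kinetic FDSS fluorescence at 1 s/cycle following a 10-cycle baseline. Cells cultured overnight before dye loading (30 min–1.5 h, RT).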
TRHR PAM: allosterically enhances the human TRH receptor; enhancement, % at 2 µM; TRHR cells, fluo-8 calcium fluorescence, EC20 TRH enhancement; AID 493056; 0.66% of 360,000 active; P34981; in the data active = enhancement above about 30%
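Enhancer read-out: after compound pinning and an initial kinetic agonist-mode read, an EC20 of TRH (10 nM final) was injected and fluo-8 calcium signal (Ex 480/Em 530) followed at 1 s/cycle for 100 cycles in TRHR-expressing cells.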
D1 agonist: agonists of human D1 dopamine receptor. 1% of 360,000 active. AID 504660. activation, % at 2 µM. HEK293 T-REx D1 cells, calcium flux, agonist mode. P21728
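Tetracycline-induced HEK293 TREx D1 cells, force-coupled to calcium signalling, were dye-loaded with a no-wash calcium kit. Compound was pin-added after a 10 s baseline. Fluorescence was read kinetically at 1 cycle/s for 180 s, with calcium rises flagged as agonism.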
USP1-UAF1 inh: USP1/UAF1 (human) deubiquitinase inhibition | O94782 | recombinant USP1/UAF1, Ub-Rhodamine cleavage fluorescence | Potency, µM (series often up to 57.1 µM), hits mostly inhibitors | 0.23% of 390,000 active; active = well fitted inhibition curve with a large enough effect; inconclusive = small, poorly fitted or top-dose-only effect; inactive = no such curve, though single readings can be large or run the other way; also: nearly all actives have a fitted effect of over 60% in size
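High-throughput fluorogenic screen: 1nM USP1/UAF1 complex, Ub-Rho substrate 150nM final, 50mM HEPES pH 7.8 with 0.5mM EDTA, 0.1 mg/ml BSA, 1mM TCEP and 0.01% Tween-20.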
D1 antag: antagonists of human D1 dopamine receptor. AID 504652. HEK293 TREx D1 cells, calcium flux, dopamine EC80; stronger effect = lower value. 3.2% of 360,000 active. activity change, negative = inhibition, % at 10 µM. P21728; in the data active = activity change below about -30%
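Calcium flux readout: force-coupled, inducible Hek293 Trex D1 line, cells induced overnight at 30 C with tetracycline, dye-loaded 30–90 min at RT. Antagonism scored against EC80 dopamine challenge given 180 s after compound.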
D1 PAM: enhances dopamine response at the human D1 receptor | P21728 | HEK293 TREx D1 cells, calcium flux, dopamine EC20 potentiation | potentiation, % at 10 µM | 0.036% of 360,000 active | AID 504651; in the data active = potentiation above about 30%
Of the large screens only hits and unclear results are named; the others gave an inactive call; ! = not confirmed by another sample. Rule as the data show it, unless noted: active = activation above about 30%; inactive = the rest.

CN1CCN(C(=O)c2cccc(COc3cc(Cl)ccc3Cl)c2)CC1	D1 antag -43
Cc1c(OC(C)C(=O)NCc2ccccn2)ccc2c3c(c(=O)oc12)CCCC3 (centres undefined)	D1 antag -37
CCOc1ccc(-n2c(=O)c3c4c(sc3n(CC(=O)NC(C)CC)c2=O)CCC4)cc1 (centres undefined)	none
CCn1cc(C(=O)N(C)Cc2ccccc2)c(=O)c2cc(S(=O)(=O)N3CCCCC3)ccc21	none
Cc1c(-c2nsc(NC(=O)c3cccs3)n2)nnn1-c1ccc(Cl)cc1	none
CC(=O)c1c(C)[nH]c(C(=O)COC(=O)Cc2ccccc2F)c1C	none (no result: TRHR ag, TRHR PAM, D1 agonist, D1 antag, D1 PAM)
CCc1ccc(-c2cn3c(n2)SCC3)cc1	D1 antag -86
Cc1cc(C)c2c(CC(=O)Nc3nnc(C(C)C)s3)coc2c1	none
CCOc1ccc(OCC(=O)Nc2ccc(S(N)(=O)=O)cc2)cc1	D1 antag -34
Cc1ccc(C(C)C)c(OCC(=O)Nc2c(C(=O)c3ccc(F)cc3)oc3ccccc23)c1	USP1-UAF1 inh inconclusive
Oc1ccc(C[C@@H]2CNCCN2CCc2cc(C(F)(F)F)cc(C(F)(F)F)c2)cc1	D1 agonist 40
c1ccc(COCCN2CCN(CCOCc3ccccc3)CC2)cc1	none
COC(c1ccccc1)c1nnc(CCC(=O)N(C)CCCC2CCCC2)o1 (centres undefined)	D1 antag -32.5
COc1ccc(CCNC(c2ccc(F)cc2)c2nnc(-c3ccccc3Cl)o2)cc1OC (centres undefined)	none
COC(=O)c1sc2cccc(F)c2c1S(=O)(=O)Nc1cc(C)c(Cl)cc1OC	USP1-UAF1 inh inconclusive
COc1cccc(-n2nnc(S(=O)(=O)c3ccc(C)cc3)c2N)c1	D1 antag -35.9
Cn1nnnc1Sc1ncnc2scc(-c3ccccc3C(F)(F)F)c12	D1 antag -36.4! (no result: USP1-UAF1 inh)
Cn1cc(CN(C(=O)Nc2ccc(Cl)c(Cl)c2)C2CCCCC2)c2ccccc21	D1 antag -47.2
O=C(CSc1cn(CC(=O)N2CCCC2)c2ccccc12)Nc1ccccc1C(F)(F)F	D1 antag -44.3
Cc1ccc(-c2cn3c(n2)SCC3)cc1	USP1-UAF1 inh inconclusive
CC(=O)Nc1ccc(NC(=O)C2CC(=O)N(c3ccc(Cl)cc3)C2)cc1 (centres undefined)	none
CCOC(=O)CC(/C(C)=N\O)c1ccccc1 (centres undefined)	D1 antag -75
COc1ccc(OCC(O)CNCCOc2ccccc2OC)c(C(C)(C)C)c1 (centres undefined)	D1 agonist 59
Cc1ccc(SCC(=O)Nc2ccc(N3CCN(C)CC3)c(F)c2)cc1	D1 antag -58.9
CCn1c(C)cc(/C=C2\SC(=O)N(CC(=O)Nc3ccc(C)c(C)c3)C2=O)c1C	D1 antag -38
O=C(NC1CCCCC1)c1ccc(Cn2c(SCc3cccc(F)c3)nc3cccnc32)cc1	D1 antag -65.1
COC(=O)N/N=C/c1ccc(-c2ccccc2Cl)o1	none
CC(NS(=O)(=O)c1ccc(Cl)cc1)C(=O)OCC(=O)Nc1ccc(N(C)C)cc1 (centres undefined)	D1 antag -45.3
O=C(CSCc1cnn(-c2ccccc2)c1-n1cccc1)NCc1cccnc1	none
CC(C)C[C@H]1CN=C(Nc2ccccc2)N1CC1CCCCCC1	D1 antag -31.0
O=C(Nc1ccc(-c2nc3ccccc3s2)c(O)c1)c1ccc(Br)cc1	D1 antag -33
CCn1c(C(=O)NCc2cc(Br)ccc2OC)cc2oc3ccccc3c21	none
COc1ccc(S(=O)(=O)Nc2cc3c(cc2NCc2ccccc2)n(C)c(=O)n3C)cc1OC	none
CCOc1ccc(C2CC(=O)NC(NC(=O)c3cccc(Cl)c3)=N2)cc1 (centres undefined)	none
O=C(Nc1ccc(N2CCOCC2)c(Cl)c1)c1ccc(Cl)cc1	D1 antag -31
